40 molecules from PubChem BioAssay (Tox21) can be followed below.

Records with an inconclusive call do not appear. Unmarked numbers belong to inactive results. Calls follow the shape of the dose curve; as a rule, active = well fitted activation curve with a large enough effect in the signal ratio in the repeat runs (not every such curve was filed as active); inconclusive = weak or mixed curves; inactive = flat fitted curve, though single readings scatter; the % refers to the signal ratio.
% is scaled to controls: 0 for no effect and ±100 for the full control effect.

The assay is described as follows: p53 small molecule agonists, cell-based qHTS assay (AID 1963582). The settings on record: HCT-116 p53RE-bla reporter, beta-lactamase FRET ratio, 16 h; series mostly up to 66 µM; activation: at the top concentration. The text has this: National Center for Advancing Translational Sciences [NCATS]
Division of Preclinical Innovation [DPI]
U.S. Environmental Protection Agency [EPA]
National Institutes of Environmental Health Sciences [NIEHS]
National Toxicology Program [NTP]
U.S. Food and Drug Administration [FDA]
p53, a tumor suppressor protein, is activated following cellular insult, including DNA damage and other cellular stresses. The activation of p53 regulates cell fate by inducing DNA repair, cell cycle arrest, apoptosis, or cellular senescence. The activation of p53, therefore, is a good indicator of DNA damage and other cellular stresses. […] The activation of the reporter gene under culture conditions can be detected by fluorescence intensity. This cell line was used to screen the Tox21 10K compound library in a 1536-well plate format and to identify agonists that activate the p53 signaling pathway.
Tox21 Assay Protocol Summary:
The p53RE-bla cells were dispensed at 4,000 cells/5 ul/well in 1536-well black wall/clear bottom plates using a Multidrop dispenser. After the assay plates were incubated at a 37 C/5% CO2 incubator for 5 hours, 23 nL of compounds dissolved in DMSO, positive controls or DMSO only was transferred to the assay plate by a pin tool. The plates were incubated at 37 C for 16 hours. After 1 uL of LiveBLAzerTM B/G FRET substrate was added using a Flying Reagent Dispenser, the plates were incubated at room temperature for 2 hours, and fluorescence intensity was measured by an Envision plate reader.
As to `COc1cc2c(cc1OC)C(=O)CC2`, the “activation” value was -2.26% [at 30.3 µM]. In the case of `O=C1c2ccccc2C(=O)c2cc(Cl)ccc21`, the activation was -0.497% [at 5.99 µM]. Take `CN1[C@@H]2CC[C@H]1CC(OC(=O)c1c[nH]c3ccccc13)C2` (stereo not given in full): the “activation” value was 1.34% [at 30.3 µM]. Turning to `O=C1OCc2ccccc21`, the “activation” value is -0.49%. For the molecule `COc1ccc(C(=O)N2CCN(CC(=O)N3CCOCC3)CC2)cc1`, the “activation” value was 0.985% [at 30.3 µM]. Regarding `CCCN(CCC)c1c([N+](=O)[O-])cc(C(F)(F)F)c(N)c1[N+](=O)[O-]`, the “activation” value was -3.47%. In the case of `CCCCOc1cc(C(=O)NCCN(CC)CC)c2ccccc2n1` it was -3.05% [at 30.3 µM]. For `CCc1cccc(CC)c1`, the “activation” value was -1.97%. Turning to `CCCCN(C)C`, the “activation” value is 0.261%. For `CO[Si](CCC1CCC2OC2C1)(OC)OC` (stereo not given), the “activation” value is -0.151%.

Consider `CN1CCN(c2c(F)cc3c(=O)c(C(=O)O)cn4c3c2OCN4C)CC1`, for which the activation was -0.645% [at 13.5 µM]. For the molecule `C=C(C)C(=O)OCCOCC`, the “activation” value was 0.0512%.

Turning to `O=C(O)CNCC(=O)O`, the activation was 0.447% [at 5.99 µM]. As to `O=C(NCCO[N+](=O)[O-])c1cccnc1`, the “activation” value was -0.214% [at 30.3 µM]. As for `CCc1nccnc1C`, the “activation” value is 4.2%. In the case of `CC(=O)OCC(=O)[C@@]1(O)CCC2C3CCC4=CC(=O)CC[C@]4(C)C3[C@@H](O)C[C@@]21C` (stereo not given in full), the “activation” value is -0.537% [at 30.3 µM]. As for `CC(=O)c1cnccn1`, the “activation” value is -2.96%.

As to `C=COC(=O)C(C)(CC)CCC(C)C` (stereo not given), the “activation” value was -2.85%. As for `CCCCCCCCCCCc1ccccc1`, the “activation” value is -0.679%. Consider `CCN(CC)C(C)CN1c2ccccc2Sc2ccccc21` (stereo not given), for which the “activation” value was 0.573% [at 30.3 µM].

As for `O=c1c(O)c(-c2ccc(O)cc2O)oc2cc(O)cc(O)c12`, the “activation” value is -7.29%.

Turning to `CCOC(=O)C(=O)c1csc(NC=O)n1`, the “activation” value was 0.665% [at 30.3 µM].

For the molecule `C[Si]1(C)O[Si](C)(C)O[Si](C)(C)O1`, the “activation” value is -1.75%. Then `OCCCO`, with 4.31%; and `CC(C)C(=O)OCc1ccccc1`, with 2.35%. As for `CCN1CCN(c2cc(-c3ccc(F)cc3)c3c(n2)CCCCCC3)CC1`, the activation was -0.331% [at 13.5 µM]. For the molecule `Brc1ccccn1`, the “activation” value is 0.0542%. On to `OC(CCN1CCCCC1)(c1ccccc1)c1ccccc1`, for which the “activation” value is -3.45% [at 30.3 µM].

Turning to `CCS(=O)(=O)CCn1c([N+](=O)[O-])cnc1C`, the “activation” value was -0.798% [at 30.3 µM]. As to `C=CCCCC`, the “activation” value was -0.953%. Consider `CC(C)c1ccc2oc3nc(N)c(C(=O)O)cc3c(=O)c2c1`, for which the “activation” value is -7.58% [at 30.3 µM]. In the case of `CCCCC(=O)OCC(=O)[C@H]1[C@H](C)C[C@H]2[C@@H]3C[C@H](F)C4=CC(=O)C=C[C@]4(C)[C@@]3(F)[C@@H](O)C[C@@]21C` it was -1.54% [at 30.3 µM]; in that of `CC1=NN(c2ccc(C(=O)O)cc2)C(=O)C1`, -0.382%. Take `O=S(O)(O)=S`: the activation was -3.63% [at 5.99 µM]. Consider `C=CC(=O)OCC(Br)CBr` (stereo not given), for which the “activation” value was -3.75%.

For the molecule `BrCCCCCBr`, the “activation” value was -5.94%. Then `CC(C)(O)CCc1ccccc1`, with 2.37%; and `Cc1cccc(C)c1C`, with 0.145%; and `Cc1ccc(C=O)s1`, with 1.14%.

On to `CC(=O)N(CC(=O)N(C)C)c1ccccc1`, for which the “activation” value was 0.801% [at 30.3 µM].
